# Test results: PubChem BioAssay (NCI)
# Where “and” joins values, the source holds several entries; their conditions need not be identical. Equal entries are not always repeated. Compounds without any hit were thinned out: in the full panel of roughly 83,000, 20% have a hit.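 Treatment: one concentration, 48 hours, 96-well format. Scoring: percent growth, with anything below 10 considered active.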 Calls of active or inactive are those of the source.
# Tested on: SK-OV-3 ovarian
# Test: NCI-60 one-dose screen, 48 h (100 = growth as untreated, 0 = no growth, -100 = all killed)
# Details: 10 µM
# Protocol: Growth inhibition of the SK-OV-3 human tumor cell line is measured as a screen for anti-cancer activity. Cells are grown in 96 well plates and exposed to the test compound for 48 hours. Compounds are tested at a single concentration, which is 10^-5 M for most compounds. The reported endpoint is percent growth (GI% or GIPRCNT), where numbers from 0 - 100% represent growth inhibition, and numbers from -100% - 0 represent cell death. For example, a value of 40 represents 60% growth inhibition. A value of 0 means no net growth occurred over the course of the experiment. A value of -40 indicates 40% of cells at the beginning of the experiment died by the end of the experiment. A value of -100 means all cells are dead at the end of the experiment.
# NCI-60 Human Tumor Cell Lines Screen was performed using the standard one-dose NCI protocol, which is described in more detail at https://dtp.cancer.gov/discovery_development/nci-60/default.htm.
# Compounds with GIPRCNT values below 10 were considered active. Activity score was based on GIPRCNT using the following formula: […]
# Score is 0 for GIPRCNT values of 100 or above, 50 for GIPRCNT values of 0, and 100 for GIPRCNT values of -100.
row,SMILES,growth
1,COc1ccc(C(=O)/C=C/c2ccc(OCc3cccc(C(F)(F)F)c3)c(OC)c2)cc1OC,88.7% (inactive)
2,CC(=O)/C=C/c1ccc(N(CCO)Cc2ccc(C(C)(C)C)cc2)cc1,83.7% (inactive)
3,CC(=O)/C=C/c1ccc(OCc2ccc(Cl)cc2)cc1,110% (inactive)

# Same assay, conditions: 10 µM unless noted
row,SMILES,growth
1,COc1cc(-c2nc3occn3c2-c2ccnc(NCCCNS(=O)(=O)c3ccc(O)cc3)n2)ccc1F,82.4% (inactive)
2,O=C(NCc1cccnc1)/C(=C\c1ccc(Br)cc1)S(=O)(=O)c1ccccc1,10.2% (inactive)
3,O=S(=O)(Nc1cc(Sc2cccc3cccnc23)c(O)c2ccccc12)c1ccc(F)cc1,50.8% (inactive)
4,O=Nc1c(O)ccc2ccccc12,93.6% (inactive) and 101% (inactive)
5,C=C(C)[C@@H]1CC[C@]2(C(=O)O)CC[C@]3(C)[C@H](CC[C@@H]4[C@@]5(C)CCC(N)C(C)(C)[C@@H]5CC[C@]43C)[C@@H]12 (stereo not given in full),106% (inactive)
6,CON1CCC[C@]2(C)[C@H]3CC[C@@H]4[C@H]5[C@@H](O)C(C)(C)CC[C@]5(CO)CC[C@@]4(C)[C@]3(C)CC[C@H]2C1(C)C,90.1% (inactive)
7,Cc1ccc2nc3ccccc3c(NCc3ccc(Cl)cc3)c2c1,75.2% (inactive)
8,O=C(/C=C/c1ccc(Cl)s1)c1ccc(Cl)s1,94.5% (inactive) and 102% (inactive)
9,CCCCCCCCCCCCCCCC[N+](C)(C)CCN(Cc1ccc(OC)cc1)c1ncccn1,14.6% (inactive) and 67.4% (inactive)
10,O=C1OCC2=C1C(c1cccc(C(F)(F)F)c1)c1cc3c(cc1N2CCO)OCCO3 (stereo not given),16.1% (inactive)
11,CC[C@]1(O)CC2CN(CCc3c([nH]c4ccccc34)C(C(=O)OC)(c3cc4c(cc3OC)N(C=O)[C@H]3[C@@](O)(C(=O)OC)[C@H](OC(C)=O)[C@]5(CC)[C@@H]6C[C@@H]6CN6CC[C@]43[C@@H]65)C2)C1 (stereo not given in full),-17.7% (active)
12,COC1/C=C/OC2(C)Oc3c(C)c(O)c4c(O)c(c(C=NOC(c5ccccc5)c5ccccc5)c(O)c4c3C2=O)NC(=O)/C(C)=C/C=C/C(C)C(O)C(C)C(O)C(C)C(OC(C)=O)C1C (stereo not given),-34% (active)
13,CCCCCCCC/C=C\CCCCCCCCOc1ccccc1CC(=O)NCC[N+]1(C)CCOCC1,75.3% (inactive)
14,Clc1ccc2c(NCCN3CCN(c4ccnc(N5CCCC5)n4)CC3)ccnc2c1,90% (inactive)
15,Clc1ccc(CNc2ccc3nc(CCC4CCCCC4)[nH]c3c2)cc1,78.9% (inactive)
16,COc1cc(-c2nn(-c3cccc(NC(=O)CCN4CCN(C)CC4)c3)cc2-c2ccncc2)ccc1Cl,23.1% (inactive)
17,Cc1cccc(Cc2cnc(NC(=O)CCCOc3ccc(Cl)cc3)s2)c1,36.4% (inactive)

row,SMILES,growth
1,CC(=O)OC[C@]12CCC(C)(C)C=C1[C@H]1CC[C@@H]3[C@@]4(C)CCCNC(C)(C)[C@@H]4CC[C@@]3(C)[C@]1(C)CC2,90.5% (inactive)
2,CC(=O)N1N=C(c2ccc(Nc3nc(Nc4ccc(F)cc4)nc(Nc4ccc(F)cc4)n3)cc2)CC1c1ccccc1 (stereo not given),89.2% (inactive)
3,COc1ccc(/C(C)=C(\c2ccc(OCCN3CCCCCC3)cc2)c2ccc(OC(=O)C3CCCCC3)cc2)cc1,-70.9% (active)
4,Cc1ccc(-c2nc3nc(-c4ccccc4)nc(N4CCN(S(=O)(=O)c5ccccc5)CC4)c3o2)cc1,77.4% (inactive)
5,N=C(N)SCc1c2ccccc2c(CSC(=N)N)c2ccccc12,81.4% (inactive)
6,COc1cc(Nc2nc3ccccc3cc2C(=O)Nc2ccc(F)c(F)c2)cc(OC)c1OC,42.2% (inactive)
7,Nc1c(C(=O)Nc2ccncc2)sc2nc3c(cc12)CCCCCCCC3,-92.1% (active)
8,CC(Sc1ccccc1)C(=O)O (stereo not given),97.3% (inactive)
9,CCCCCC#CC1OC23CCCCC2C(C#N)(C(=N)O3)C1(C#N)C#N (stereo not given),111% (inactive)
10,O=[N+]([O-])c1ccc(S(=O)Cc2ccccc2)c([N+](=O)[O-])c1 (stereo not given),104% (inactive) and 109% (inactive)
11,CCOC(=O)N(O)c1ccc(/C=C/c2ccccc2)cc1,94.1% (inactive) and 92.6% (inactive)
12,Cc1n(Cc2ccc3ccccc3c2)c(Cl)c(Cl)[n+]1Cc1ccc2ccccc2c1,65.5% (inactive)
13,Cc1ccc(C(=O)N(CCCN)[C@@H](c2nc3cc(Cl)ccc3c(=O)n2Cc2ccccc2)C(C)C)cc1,38.6% (inactive)
14,CSc1nnc(-c2cc3c([nH]c4ccccc43)c(-c3cccc(O)c3)n2)n1-c1ccc(C)cc1,42% (inactive)
15,COc1cc(/C=N/NC(=O)CCN2c3ccccc3Sc3ccccc32)cc(OC)c1OC,105% (inactive)
16,CN1CCN(c2ccc(/C=C/C(=O)c3ccc(O)cc3)cc2)CC1,105% (inactive)
17,O=[N+]([O-])c1ccc2[nH]c3nccc(NCc4cccc(Cl)c4)c3c2c1,91.9% (inactive)

# Same assay, conditions: 100 µM
row,SMILES,growth
1,COc1ccc(C(=O)/C=C/c2ccc(OCc3cccc(C(F)(F)F)c3)c(OC)c2)cc1OC,20% (inactive)
2,CC(=O)/C=C/c1ccc(N(CCO)Cc2ccc(C(C)(C)C)cc2)cc1,-99% (active)
3,CC(=O)/C=C/c1ccc(OCc2ccc(Cl)cc2)cc1,38.8% (inactive)
